PubChem BioAssay AID1159580 (chemical genetic matrix, 2015)
The campaign covered roughly 5,500 compounds. About 2,000 (36%) were called active. About 18% were inconclusive and are not listed. No stated cut-off is given here; in the data, active means normalized growth mostly below about 0.91 (no sharp cut-off); inconclusive means no clear call, values can overlap the other calls; inactive means mostly above about 0.92. This is one part of the list.

Test: chemical genetic growth profiling, strain panel (AID 1159580);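 further: tested at 20 µM; growth read once vehicle control cultures reached saturation at 30 °C; 1 = growth at the plate median or of vehicle wells; lower values mean less growth of the strain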
Conditions: growth OD

Measured: normalized growth

C[C@H](N)[C@H](O)c1ccc(O)c(O)c1
inactive: S. cerevisiae deletion strains, locus YJR066W, strain TOR1, active compounds read low 0.948 | S. cerevisiae deletion strains, locus YJR075W, strain HOC1, active compounds read low 0.993 | S. cerevisiae deletion strains, locus YKL009W, strain mrt4, active compounds read low 0.994 | S. cerevisiae deletion strains, locus YKL068W, active compounds read low 0.986 | S. cerevisiae deletion strains, locus YKL085W, strain MDH1 (second series), active compounds read low 0.983 | S. cerevisiae deletion strains, locus YKL085W, strain MDH1, active compounds read low 0.983 | S. cerevisiae deletion strains, locus YKL160W, strain elf1, active compounds read low 0.981 | S. cerevisiae deletion strains, locus YKR001C, strain vps1, active compounds read low 0.978 | S. cerevisiae deletion strains, locus YKR026C, strain gcn3, active compounds read low 1 | S. cerevisiae deletion strains, locus YKR091W, strain srl3, active compounds read low 0.998 | S. cerevisiae deletion strains, locus YLL001W, strain dnm1, active compounds read low 0.954 | S. cerevisiae deletion strains, locus YLL026W, active compounds read low 1.01 | S. cerevisiae deletion strains, locus YLL041C, strain sdh2, active compounds read low 1.01 | S. cerevisiae deletion strains, locus YLR027C, strain aat2, active compounds read low 1.01 | S. cerevisiae deletion strains, locus YLR039C, strain RIC1, active compounds read low 0.959 | S. cerevisiae deletion strains, locus YLR058C, strain SHM2, active compounds read low 0.993 | S. cerevisiae deletion strains, locus YLR102C, strain apc9, active compounds read low 0.988 | S. cerevisiae deletion strains, locus YLR113W, strain HOG1, active compounds read low 0.967 | S. cerevisiae deletion strains, locus YLR221C, strain rsa3, active compounds read low 0.979 | S. cerevisiae deletion strains, locus YLR258W, strain gsy2, active compounds read low 0.996 | S. cerevisiae deletion strains, locus YLR262C, strain YPT6 (second series), active compounds read low 0.974 | S. cerevisiae deletion strains, locus YLR262C, strain YPT6, active compounds read low 1.04 | S. cerevisiae deletion strains, locus YLR268W, strain sec22, active compounds read low 0.969 | S. cerevisiae deletion strains, locus YLR320W, strain mms22, active compounds read low 1.01 | S. cerevisiae deletion strains, locus YLR330W, strain CHS5, active compounds read low 0.995 | S. cerevisiae deletion strains, locus YLR342W, strain FKS1 (second series), active compounds read low 0.968 | S. cerevisiae deletion strains, locus YLR342W, strain FKS1, active compounds read low 1.01 | S. cerevisiae deletion strains, locus YLR357W, strain rsc2, active compounds read low 0.983 | S. cerevisiae deletion strains, locus YLR370C, strain arc18, active compounds read low 1 | S. cerevisiae deletion strains, locus YLR371W, strain rom2, active compounds read low 0.963 | S. cerevisiae deletion strains, locus YLR384C, strain iki3, active compounds read low 0.998 | S. cerevisiae deletion strains, locus YLR418C, strain cdc73, active compounds read low 0.948 | S. cerevisiae deletion strains, locus YML016C, strain PPZ1, active compounds read low 0.994 | S. cerevisiae deletion strains, locus YML032C, strain rad52, active compounds read low 0.988 | S. cerevisiae deletion strains, locus YML120C, strain ndi1, active compounds read low 0.985 | S. cerevisiae deletion strains, locus YML124C, strain tub3, active compounds read low 0.994 | S. cerevisiae deletion strains, locus YMR058W, strain fet3, active compounds read low 1 | S. cerevisiae deletion strains, locus YMR078C, strain ctf18, active compounds read low 0.973 | S. cerevisiae deletion strains, locus YMR125W, strain sto1, active compounds read low 0.994 | S. cerevisiae deletion strains, locus YMR129W, active compounds read low 1 | S. cerevisiae deletion strains, locus YMR205C, strain PFK2, active compounds read low 0.994 | S. cerevisiae deletion strains, locus YMR223W, strain ubp8, active compounds read low 0.953 | S. cerevisiae deletion strains, locus YMR231W, strain pep5, active compounds read low 0.999 | S. cerevisiae deletion strains, locus YMR263W, strain SAP30, active compounds read low 0.997 | S. cerevisiae deletion strains, locus YMR307W, strain GAS1, active compounds read low 0.95 | S. cerevisiae deletion strains, locus YNL067W, strain RPL9B, active compounds read low 1 | S. cerevisiae deletion strains, locus YNL071W, strain lat1, active compounds read low 1.02 | S. cerevisiae deletion strains, locus YNL183C, strain NPR1, active compounds read low 0.963 | S. cerevisiae deletion strains, locus YNL209W, strain ssb2, active compounds read low 0.991 | S. cerevisiae deletion strains, locus YNL233W, strain BNI4, active compounds read low 0.987 | S. cerevisiae deletion strains, locus YNL248C, strain rpa49, active compounds read low 0.995 | S. cerevisiae deletion strains, locus YNL250W, strain rad50, active compounds read low 0.967 | S. cerevisiae deletion strains, locus YNL271C, strain bni1, active compounds read low 0.964 | S. cerevisiae deletion strains, locus YNL298W, strain CLA4, active compounds read low 0.966 | S. cerevisiae deletion strains, locus YNL307C, strain MCK1, active compounds read low 0.979 | S. cerevisiae deletion strains, locus YNL322C, strain KRE1 (second series), active compounds read low 0.991 | S. cerevisiae deletion strains, locus YNR049C, strain mso1, active compounds read low 1 | S. cerevisiae deletion strains, locus YNR052C, strain pop2, active compounds read low 0.963 | S. cerevisiae deletion strains, locus YOL006C, strain TOP1, active compounds read low 0.878 | S. cerevisiae deletion strains, locus YOL012C, strain htz1 1.03 | S. cerevisiae deletion strains, locus YOL147C, strain pex11, active compounds read low 0.983 | S. cerevisiae deletion strains, locus YOR001W, strain rrp6, active compounds read low 1.02 | S. cerevisiae deletion strains, locus YOR061W, strain CKA2, active compounds read low 0.996 | S. cerevisiae deletion strains, locus YOR069W, strain VPS5, active compounds read low 0.99 | S. cerevisiae deletion strains, locus YOR070C, strain gyp1, active compounds read low 1 | S. cerevisiae deletion strains, locus YOR080W, strain dia2, active compounds read low 1.01 | S. cerevisiae deletion strains, locus YOR083W, strain WHI5, active compounds read low 0.981 | S. cerevisiae deletion strains, locus YOR106W, strain vam3, active compounds read low 0.976 | S. cerevisiae deletion strains, locus YOR136W, strain idh2, active compounds read low 0.991 | S. cerevisiae deletion strains, locus YOR144C, strain elg1, active compounds read low 0.984 | S. cerevisiae deletion strains, locus YOR184W, strain ser1, active compounds read low 0.977 | S. cerevisiae deletion strains, locus YOR231W, strain MKK1, active compounds read low 1.01 | S. cerevisiae deletion strains, locus YOR265W, strain rbl2, active compounds read low 1 | S. cerevisiae deletion strains, locus YOR270C, strain vph1, active compounds read low 1.02 | S. cerevisiae deletion strains, locus YOR290C, strain snf2, active compounds read low 0.958 | S. cerevisiae deletion strains, locus YOR316C, strain cot1, active compounds read low 0.986 | S. cerevisiae deletion strains, locus YPL051W, strain arl3, active compounds read low 0.976 | S. cerevisiae deletion strains, locus YPL078C, strain atp4, active compounds read low 0.989 | S. cerevisiae deletion strains, locus YPL106C, strain sse1, active compounds read low 0.959 | S. cerevisiae deletion strains, locus YPL240C, strain hsp82, active compounds read low 1.01 | S. cerevisiae deletion strains, locus YPL241C, strain CIN2, active compounds read low 1 | S. cerevisiae deletion strains, locus YPL256C, strain CLN2, active compounds read low 0.992 | S. cerevisiae deletion strains, locus YPR119W, strain clb2, active compounds read low 0.982 | S. cerevisiae deletion strains, locus YPR141C, strain kar3, active compounds read low 0.975 | S. cerevisiae deletion strains, locus YPR163C, strain tif3, active compounds read low 0.986 | S. cerevisiae deletion strains, locus YPR167C, strain met16, active compounds read low 0.993 | S. cerevisiae deletion strains, strain wtn01, active compounds read low 0.971 | S. cerevisiae strains, strain wild type, active compounds read low 1.01
